# TDP43 rescue = TDP-43 toxicity inhibition in yeast | Potency, µM (highest dose often 46.1 µM), hits mostly activators | 1.8% of 410,000 active | TDP-43 expressing yeast growth rescue, BacTiter-Glo, 24 h; further: nearly all actives have a fitted effect of over 50% in size
#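 Yeast cells expressing TDP-43 under galactose induction are exposed to compounds for 24 hr at 30 deg C. BacTiter-Glo luminescence measures growth, so protective compounds score as activators.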
# Abeta yeast res = A-beta toxicity reversal in yeast; yeast expressing A-beta42, growth rescue, OD600, 48 h; response scale: 0% DMSO, 100% iron-clioquinol control; Potency, µM (top dose mostly 46.1 µM), usual class: activators; 0.063% of 410,000 active; AID 1347071; further: nearly all actives have a fitted effect of over 55% in size
#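 Yeast A-beta toxicity model in growth medium with pinned compounds, 48 h at 30 C; growth read as absorbance at 600 nm. Normalized to FeCl3/clioquinol equimolar mix (positive) and DMSO (negative).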
# uPA generation = inhibitors of cell surface uPA generation; 0.31% of 330,000 active; Potency, µM (titrated, usually from 38.3 µM), actives largely listed as inhibitors; AID 540303; cell surface uPA generation assay, qHTS; active means well fitted inhibition curve with a large enough effect; inconclusive means small, poorly fitted or top-dose-only effect; inactive means no such curve, though single readings can be large or run the other way; tested in mouse RAW 264.7 cells; further: nearly all actives have a fitted effect of over 55% in size
# BCR signal inh = blocks chronic active B-cell receptor signaling. 0.05% of 340,000 active. ABC-DLBCL IkBa-CBG/CBR reporter, luminescence ratio, 4 h. Potency, µM (titrated, usually from 46.1 µM), usual class: inhibitors. AID 493014; active means well fitted inhibition curve with a large enough effect in the signal ratio, with a control signal flat, not every such curve was filed as active; inconclusive means small, poorly fitted or top-dose-only effect, or effect the other way, or a change in a side signal; the % refers to the signal ratio
#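 Compounds up to 46 uM were incubated four hours with TMD8 cells whose green CBG68 luciferase is fused to IkappaBalpha; red CBR luminescence normalised the signal, and concentration-effect curves were fitted to fusion, red and ratio data.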
# aSyn yeast inh = rescues yeast growth from alpha-synuclein toxicity; Yeast expressing alpha-synuclein, growth rescue, BacTiter-Glo, 24 h; Potency, µM (top dose mostly 46.1 µM), most hits filed as activators; 0.14% of 370,000 active; further: nearly all actives have a fitted effect of over 65% in size
#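 Rescue of yeast growth: cells expressing toxic alpha-synuclein, induced in galactose at OD600 0.02, incubated with compound 24 h at 30 C. ATP luminescence quantified growth; inhibitors of toxicity appear as activators.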
# FUS suppressor = rescues growth of FUS-expressing yeast; S. cerevisiae FUS-expressing, growth rescue, OD600, 24 h; Potency, µM (top dose mostly 76.6 µM), hits mostly activators; 0.24% of 390,000 active; AID 1347120; further: nearly all actives have a fitted effect of over 55% in size
#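 Steps: raffinose overnight preculture; dilution to OD 0.005 in 2% galactose minimal medium; compound addition (concentration series); 24hr at 30C, 99% humidity; absorbance read at 600 nm.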
# Hits are given with their value; 0 = inactive; ? = inconclusive; - = no result given; [ ] = dose if it differs, or a comment. Most compounds without a hit are left out; they make up all but 2.3% or so of the library. Unless noted, the call rests on the fitted dose curve; in most records, active means well fitted curve in the direction sought with a large enough effect; inconclusive means small, poorly fitted or top-dose-only effect, or another doubt; inactive means no such curve, though single readings can be large; an effect the other way counts as inactive or inconclusive.
SMILES,TDP43 rescue,Abeta yeast res,uPA generation,BCR signal inh,aSyn yeast inh,FUS suppressor
Fc1ccccc1CSc1nnc(-c2ccccc2)o1,11µM,0,0,0,0,0
O=C(CCSc1ccccc1)OCn1nnc2ccccc2c1=O,0,?,0,0,0,0
CCOc1ccc(OCCC(=O)OCC(=O)Nc2ccc(N3CCOCC3)cc2)cc1,0,0,0,0,0,0
Cc1ccc(-n2cc3c(-c4cccc(Br)c4)nnc(C)c3n2)cc1,?,0,0,0,0,?
CCCn1c(SCC(=O)c2ccc3c(c2)NC(=O)CO3)nc2ccccc21,14.1µM,0,0,0,0,0
Cc1ccccc1NC(=O)CCCSc1nc2ccccc2s1,12.6µM,0,0,?,0,-
Cc1c(NC(=O)C(C)OC(=O)c2c3c(nc4ccccc24)CCC3)c(=O)n(-c2ccccc2)n1C (stereo unspecified),0,0,0,0,0,22µM
CCN(c1ccccc1)S(=O)(=O)c1ccc(C(=O)N2CC(C)CC(C)C2)cc1 (stereo unspecified),0,0,0,?,0,0
Cn1c(SCC(=O)c2ccc3c(c2)NC(=O)CO3)nc2ccccc21,0[0.397 µM],0,0,?,0,0
CS(=O)(=O)c1ncc(Cl)c(C(=O)N2CCN(c3cccc(Cl)c3)CC2)n1,13µM,0,-,-,0,0
CCn1c(SCC(=O)Nc2ccc3c(c2)oc2ccccc23)nnc1-c1ccc(N)cc1,?,0,0,0,0,?
Cc1nn(Cc2ccc(F)cc2)c(C)c1NC(=O)c1cnn2c1NC(c1cccs1)CC2C(F)(F)F (stereo unspecified),0,0,-,?,0,28µM
CC(=O)c1ccc(NC(=O)Cn2nc(N3CCN(c4ccccc4)CC3)ccc2=O)cc1,0,0,-,-,-,0
Cc1nc(C(=O)Nc2cc(F)cc(Cl)c2)sc1C1(C)CC(c2ccccc2)=NO1 (stereo unspecified),13µM,0,0,-,0,?
COc1cc(C(=O)Nc2ccc3oc(-c4ccc(C)c(Br)c4)nc3c2)cc(OC)c1OC,10µM,0,-,-,-,0
CSc1ccccc1NC(=O)N1CCCC(C(=O)c2ccc3c(c2)OCO3)C1 (stereo unspecified),16µM,0,0,?,0,0
C/C(CC(=O)Nc1ccc(Cl)cc1Cl)=N\NC(=O)c1ccco1,0,0,0,?,0,-
COc1cc(C(O)c2nc(-c3cccc(F)c3)cs2)ccc1F (stereo unspecified),16µM,0,-,-,?,0
CCC(c1nnnn1Cc1cccs1)N1CCN(c2nc3ccccc3s2)CC1 (stereo unspecified),16µM,0,0,0,?,?
Cc1ccc(C)c(Cn2c(-c3cccs3)nc3ccccc32)c1,20µM,0,-,-,-,0
COc1ccccc1CN1C(=O)CCC1(C)C(=O)NC1CCCCCC1 (stereo unspecified),0,0,-,0,0,0
O=C(NCCCc1ccccc1)C1CCC(=O)N(Cc2ccc(Cl)cc2)C1 (stereo unspecified),0,0,?,0,0,-
CCOC(=O)c1c(C)[nH]c(C(=O)CSc2nnnn2-c2ccccc2)c1C,0,0,0,0,0,0
Nc1cccc2c1C(=O)N(c1ccccc1)C2=O,35µM,0,0,-,0,0
CCN(CC)c1ccc(C(=O)Nc2ccccc2)cc1[N+](=O)[O-],25.1µM,0,0,0,0,0
SMILES,TDP43 rescue,Abeta yeast res,uPA generation,BCR signal inh,aSyn yeast inh,FUS suppressor
COc1ccc(N(C(=O)c2snc(C(N)=O)c2N)C(C(=O)NCc2ccc(F)cc2)c2ccc(O)cc2)cc1 (stereo unspecified),0,0,0,?,0,28µM
CCCCC(=O)NNC(=S)NC(=O)CCC,0,?,0,0,25.1µM,0
COc1cc(C(=O)Nc2ccc3c(c2)ncn3C)cc(OC)c1OC,0,0,?,?,0,0
Cc1ccc(NC(=O)CC2SC(=O)N(c3ccccc3)C2=O)cc1 (stereo unspecified),20µM,0,0,?,0,0
C/C(=N\NC(=S)NCc1ccccc1)c1ccc(C(C)(C)C)cc1,0,?,0,?,0,-
COC(=O)C1=C(C(=O)OC)SC(=C2C(=S)C(C)(C)N(C(=O)C3CC3)c3ccccc32)S1,2.2µM,0,0,0,0,0
COc1cccc(-c2cc3nc(C)cc(N4CCN(C(=O)c5ccoc5)CC4)n3n2)c1,0,0,-,-,0,0
COc1ccccc1CC(=O)O/N=C(\N)c1ccccn1,?,0,0,?,0,0
COC(=O)CSc1nnc(-c2ccoc2C)n1-c1ccc(OC)cc1,0,0,0,0,0,0
O=C(Nc1ccccc1)C1=C[C@H](c2csc3ccccc23)C[C@H](OCc2ccc(CO)cc2)O1,0,0,?,?,0,11.2µM
CC(C)OC(=O)c1cc(Cl)c(=O)n(Cc2ccc(Cl)cc2Cl)c1,25µM,0,0,0,0,0
COc1ccccc1NC(=O)CSc1ccc(-c2cccs2)nn1,22µM,0,0,0,0,0
Cc1ccccc1C(=O)Nc1ccccc1NC(=O)c1ccccc1Br,0,0,0,0,0,0
COc1cccc(-c2cc3nc(-c4ccccc4)cc(N4CCC5(CC4)OCCO5)n3n2)c1,15.8µM,0,0,0,0,0
CC1CCCN(C(=O)CSc2c3c(nc4cc(Cl)ccc24)CCCC3)C1 (stereo unspecified),18µM,0,-,-,-,0
Cc1nc(SCc2cccc(Oc3ccccc3)c2)n[nH]1,28µM,0,0,?,0,0
COCCN(CCOC)c1ncnc2c1c(-c1ccccc1)cn2-c1ccc(C)c(Cl)c1,25µM,0,-,0,-,0
COc1ccc(C(O)c2nc(-c3cc(F)cc(F)c3)cs2)cc1 (stereo unspecified),35µM,?,-,-,?,0
Cc1cc(N2CCN(c3cccc(C)c3C)CC2)n2cnnc2n1,22.4µM,0,-,-,-,0
Cc1ccc(N2CN(CCc3ccccc3)CNC2=S)cc1,0,11µM,0,0,0,0
CC1CCCN(Cc2cnc(Cl)s2)C1 (stereo unspecified),0,0[9.22 µM],0,0,0,0
Cn1c(=NC(=O)c2ccc(S(=O)(=O)N3CCCc4ccccc43)cc2)sc2cc(F)ccc21,0,0,-,-,-,0
Cc1ccc(CNC(=O)c2oc3ccc(S(=O)(=O)N4CCC5(CC4)OCCO5)cc3c2C)cc1,0,0,0,0,0,25µM
COC(=O)[C@]12CCCCC=C1N(Cc1ccco1)C(=O)[C@H](CC(=O)N1CCC(c3ccccc3)CC1)C2,13µM,0,-,-,0,0
CCOC(=O)[C@]12CCC=C1N(CCC1=CCCCC1)C(=O)[C@H](CC(=O)NCCc1ccccc1OC)C2,0,0,-,-,0,0
S=C(NCCSCc1ccccc1Cl)Nc1ccccc1,13µM,0,0,0,0,0
COc1ccc(/C(N)=N/OC(=O)Cc2ccccc2OC)cc1,20µM,0,0,?,0,0

# Screening data (PubChem)
